# Assay results published in PubChem BioAssay (NCATS).
# “And” between values parts separate entries of the source, which are not always exact repeats. Equal entries are not always repeated. Results filed as inconclusive are left out. Unmarked numbers belong to inactive results. The source made the active and inactive calls. Calls come from the whole dose curve; as a rule, active = well fitted inhibition curve with a large enough effect; inconclusive = small, poorly fitted or top-dose-only effect; inactive = flat fitted curve, though single readings scatter.
# Experiments:
# PC15 = assay: qHTS profiling for inhibitors of Plasmodium falciparum proliferation (AID 504749);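 note: 0% = DMSO vehicle and full inhibition = artemisinin control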; settings: P. falciparum in erythrocytes, SYBR Green DNA, 72 h; series mostly up to 28.7 µM
# Procedure, shortened: (§1)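 Fluorescence of SYBR Green-bound parasite DNA, read at 485/535 nm, served as the growth measure. Infected erythrocytes were cultured with compound 72 h; artemisinin (0.29 uM) and DMSO wells defined the normalization range.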
# PC49 = assay: as above; settings: P. falciparum in erythrocytes, SYBR Green DNA, 72 h; series mostly up to 28.7 µM
# Procedure, shortened: as §1
# SC27B = assay: as above; settings: P. falciparum in erythrocytes, SYBR Green DNA, 72 h; series mostly up to 28.7 µM
# Procedure, shortened: as §1
# TAB109 = assay: as above; settings: P. falciparum in erythrocytes, SYBR Green DNA, 72 h; series mostly up to 28.7 µM
# Procedure, shortened: as §1
# TAB113 = assay: as above; settings: P. falciparum in erythrocytes, SYBR Green DNA, 72 h; series mostly up to 28.7 µM
# Procedure, shortened: as §1
# TAB165 = assay: as above; settings: P. falciparum in erythrocytes, SYBR Green DNA, 72 h; series mostly up to 28.7 µM
# Procedure, shortened: as §1
# CRL-7250 = normal cell line; assay: Cytotoxic Profiling of Annotated Libraries Using Quantitative High-Throughput Screening (AID 1296008); settings: Five cell lines viability, CellTiter-Glo ATP luminescence, 48-72 h; max response: hits give low values; note: potency is the fitted concentration of half-maximal effect; for max response: % is set by controls: 0 for no effect and ±100 for the full control effect
# Procedure, shortened: (§2)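 Compounds were pin-transferred onto cells and incubated 48 or 72 hr at 37 degree Celsius, 95% humidity. CellTiter-Glo was added, plates sat 10 min at room temperature, then ATP-coupled luminescence was imaged as the viability read-out.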
# HEK293 = assay: as above; settings: Five cell lines viability, CellTiter-Glo ATP luminescence, 48-72 h; max response: hits give low values
# Procedure, shortened: as §2
# HaCat [1] = assay: as above; settings: Five cell lines viability, CellTiter-Glo ATP luminescence, 48-72 h; max response: hits give low values
# Procedure, shortened: as §2
# KB-3-1 = assay: as above; settings: Five cell lines viability, CellTiter-Glo ATP luminescence, 48-72 h; max response: hits give low values
# Procedure, shortened: as §2
# NIH3T3 [2] = assay: as above; settings: Five cell lines viability, CellTiter-Glo ATP luminescence, 48-72 h; max response: hits give low values
# Procedure, shortened: as §2
# MCC-13 = assay: qHTS assay to identify novel small-molecules to repurpose for Merkel cell carcinoma treatment (AID 1296009); settings: MCC and control cell lines, CellTiter-Glo viability, 72 h; series mostly up to 46 µM; note: potency is the fitted concentration of half-maximal effect
# Procedure, shortened: (§3)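 Luminescence from CellTiter-Glo, read 10 min after addition at room temperature, reported viability following a 72 hr, 37 degree celsius treatment with NPC or MIPE compounds in titration; values normalized to plate controls.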
# MCC-26 = assay: as above; settings: MCC and control cell lines, CellTiter-Glo viability, 72 h; series mostly up to 46 µM
# Procedure, shortened: as §3
# MKL-1 = assay: as above; settings: MCC and control cell lines, CellTiter-Glo viability, 72 h; series mostly up to 46 µM
# Procedure, shortened: as §3
# MKL-2 = assay: as above; settings: MCC and control cell lines, CellTiter-Glo viability, 72 h; series mostly up to 46 µM
# Procedure, shortened: as §3
# NIH3T3 [3] = assay: as above; settings: MCC and control cell lines, CellTiter-Glo viability, 72 h; at 44.8 µM (top of the series) unless noted
# Procedure, shortened: as §3
# HACAT [4] = assay: as above; settings: MCC and control cell lines, CellTiter-Glo viability, 72 h; series mostly up to 44.8 µM
# Procedure, shortened: as §3
# Note: nearly all actives have a fitted effect of over 60% in size.
smiles,measurement,setting,value
C[C@H]1C[C@@H]2[C@@H]([C@@H](O)C[C@@]3(C)[C@H]2CC[C@]3(O)C(=O)CO)[C@@]2(C)C=CC(=O)C=C12,Potency,PC15,inactive
same,Potency,PC49,inactive
same,Potency,SC27B,inactive
same,Potency,TAB109,inactive
same,Potency,TAB113,inactive
same,Potency,TAB165,inactive
same,max response,CRL-7250,-0.811%
same,max response,HEK293,-9.41%
same,max response,HaCat [1],-11.8%
same,max response,KB-3-1,-1.28% and 2.95%
same,outcome,NIH3T3 [2],inactive
same,Potency,MCC-13,inactive
same,Potency,MCC-26,inactive
same,Potency,MKL-1,inactive
same,Potency,MKL-2,inactive
same,outcome,NIH3T3 [3],inactive
O=C(NCCS(=O)(=O)c1ccc(C(F)(F)F)cn1)c1ccc(Cl)cc1,max response,CRL-7250,2.65%
same,max response,HEK293,-5.18%
same,outcome,HaCat [1],inactive
same,outcome,KB-3-1,inactive
same,max response,NIH3T3 [2],1.91%
same,Potency,HACAT [4],inactive
same,Potency,MCC-13,inactive
same,Potency,MCC-26,inactive
same,Potency,MKL-1,inactive
same,Potency,MKL-2,inactive
CCOc1cc2ncc(C#N)c(Nc3ccc(F)c(Cl)c3)c2cc1NC(=O)C=CCN(C)C,Potency,CRL-7250,105 nM (active)
same,Potency,HEK293,1870 nM (active)
same,Potency,HaCat [1],0.0166 µM (active)
same,Potency,KB-3-1,5.9 µM (active)
same,Potency,NIH3T3 [2],1.48 µM (active)
same,Potency,MCC-13,23500 nM (active)
same,Potency,MCC-26,14800 nM (active)
same,Potency,MKL-1,14800 nM (active)
same,Potency,MKL-2,14800 nM (active)
CC(=O)Nc1nc(C)c(-c2ccc(Cl)c(S(=O)(=O)NCCO)c2)s1,Potency,CRL-7250,1.66 µM (active) and 13 µM (active)
same,Potency,HEK293,4.18 µM (active) and 11.6 µM (active)
same,Potency,HaCat [1],6.51 µM (active)
same,Potency,KB-3-1,9.35 µM (active)
same,Potency,NIH3T3 [2],3.32 µM (active) and 2.59 µM (active)
Nc1ncnc2c1c(-c1cnc3[nH]ccc3c1)nn2C1CCCC1,Potency,CRL-7250,118 nM (active) and 920 nM (active)
same,Potency,HEK293,1.48 µM (active) and 2.59 µM (active)
same,Potency,HaCat [1],2.64 µM (active) and 1.84 µM (active)
same,Potency,KB-3-1,1.66 µM (active) and 4.61 µM (active)
same,Potency,NIH3T3 [2],83.3 nM (active) and 517 nM (active)
same,Potency,MCC-13,4180 nM (active)
same,Potency,MCC-26,10500 nM (active)
Nc1cc(C(F)(F)F)c(-c2cc(N3CCOCC3)nc(N3CCOCC3)n2)cn1,Potency,CRL-7250,2060 nM (active)
same,Potency,HEK293,935 nM (active) and 2.31 µM (active)
same,Potency,HaCat [1],1.18 µM (active) and 1.64 µM (active)
same,Potency,KB-3-1,743 nM (active) and 1.46 µM (active)
same,Potency,NIH3T3 [2],1.05 µM (active) and 2.59 µM (active)
same,Potency,MCC-13,2960 nM (active)
same,Potency,MCC-26,2350 nM (active)
same,Potency,MKL-1,1660 nM (active)
same,Potency,MKL-2,inactive
COc1cc(=C2C=c3ccccc3=N2)[nH]c1=Cc1[nH]c(C)cc1C,Potency,CRL-7250,11800 nM (active)
same,Potency,HEK293,8330 nM (active)
same,Potency,HaCat [1],20.9 µM (active)
same,Potency,KB-3-1,3.72 µM (active)
same,Potency,NIH3T3 [2],18.7 µM (active)
CN1CC[C@@H](c2c(O)cc(O)c3c(=O)cc(-c4ccccc4Cl)oc23)[C@@H](O)C1,Potency,CRL-7250,166 nM (active)
same,Potency,HEK293,148 nM (active)
same,Potency,HaCat [1],0.372 µM (active)
same,Potency,KB-3-1,0.235 µM (active)
same,Potency,NIH3T3 [2],0.526 µM (active)
same,Potency,MCC-13,590 nM (active)
COc1cc2c(Oc3ccc(NC(=O)C4(C(=O)Nc5ccc(F)cc5)CC4)cc3F)ccnc2cc1OCCCN1CCOCC1,Potency,CRL-7250,10.5 µM (active) and 8.2 µM (active)
same,Potency,HEK293,8.33 µM (active) and 18.4 µM (active)
same,Potency,HaCat [1],4.18 µM (active) and 6.51 µM (active)
same,Potency,KB-3-1,1.32 µM (active) and 2.91 µM (active)
same,Potency,NIH3T3 [2],526 nM (active) and 731 nM (active)
same,Potency,MCC-13,14800 nM (active)
same,Potency,MCC-26,4690 nM (active)
same,Potency,MKL-1,4690 nM (active)
Cn1c(=O)n(-c2ccc(C(C)(C)C#N)cc2)c2c3cc(-c4cnc5ccccc5c4)ccc3ncc21,Potency,CRL-7250,259 nM (active) and 235 nM (active)
same,Potency,HEK293,326 nM (active) and 26.4 nM (active)
same,outcome,HaCat [1],inactive
same,Potency,KB-3-1,731 nM (active) and 16.6 nM (active)
same,Potency,NIH3T3 [2],580 nM (active) and 46.9 nM (active)
same,Potency,HACAT [4],inactive
same,Potency,MKL-1,inactive
same,Potency,MKL-2,inactive
CC(C)(C)c1cnc(CSc2cnc(NC(=O)C3CCNCC3)s2)o1,Potency,CRL-7250,132 nM (active)
same,Potency,HEK293,418 nM (active)
same,Potency,HaCat [1],1.32 µM (active)
same,Potency,KB-3-1,0.332 µM (active)
same,Potency,NIH3T3 [2],3.32 µM (active)
CN1CCN(Cc2ccc(NC(=O)Nc3ccc(Oc4cc(NC(=O)C5CC5)ncn4)cc3)cc2C(F)(F)F)CC1,Potency,CRL-7250,418 nM (active) and 1.3 µM (active)
same,Potency,HEK293,184 nM (active)
same,Potency,HaCat [1],743 nM (active) and 920 nM (active)
same,Potency,KB-3-1,132 nM (active) and 206 nM (active)
same,Potency,NIH3T3 [2],0.59 µM (active)
same,Potency,MCC-13,2350 nM (active)
same,Potency,MCC-26,1180 nM (active)
same,Potency,MKL-1,372 nM (active)
same,Potency,MKL-2,264 nM (active)
